The full list was thinned out, with hits kept by preference.
STK33 inh = STK33 kinase inhibitors, primary screen, biochemical, luminescence, ADP-Glo, MBP substrate; Serine/threonine-protein kinase 33 (Homo sapiens), Q9BYT3; inhibition, % at 12.5 µM; 0.44% of 27,000 active; AID 2322, 2010; in the data active means inhibition above about 20%; inconclusive means no clear call, values can overlap the other calls
Target sequence (Q9BYT3 whole entry, looked up): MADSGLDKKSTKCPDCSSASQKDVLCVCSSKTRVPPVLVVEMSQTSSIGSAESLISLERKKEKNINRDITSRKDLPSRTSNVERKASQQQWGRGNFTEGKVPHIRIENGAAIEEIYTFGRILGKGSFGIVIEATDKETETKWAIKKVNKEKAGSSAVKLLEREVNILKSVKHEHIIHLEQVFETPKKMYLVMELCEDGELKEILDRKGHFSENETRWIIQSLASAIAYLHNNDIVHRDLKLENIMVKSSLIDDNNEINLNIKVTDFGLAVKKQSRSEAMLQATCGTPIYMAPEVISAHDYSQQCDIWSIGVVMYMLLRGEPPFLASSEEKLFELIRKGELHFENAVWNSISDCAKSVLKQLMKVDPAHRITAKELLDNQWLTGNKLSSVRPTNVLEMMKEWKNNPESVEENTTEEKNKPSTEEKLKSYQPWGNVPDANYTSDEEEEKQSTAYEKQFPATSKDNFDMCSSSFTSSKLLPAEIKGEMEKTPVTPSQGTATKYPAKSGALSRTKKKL
PD-1 reverse act = activators reversing PD-1 mediated T-cell inhibition, primary screen, luminescence, primary human CD4 T cells, PD-L1 beads; activation, % (no concentration beside the values); AID 2316, 2010; 29,000 tested, under 10 active; CellTiter-Glo 96 h; call rule not given here;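 further: 0% = median vehicle wells and 100% = positive control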
NOMO-1 viab = NOMO-1 AML cell viability reduction, primary screen, STK33 inhibitor project, CellTiter-Glo luminescence; NOMO-1 AML viability, 72 h; inhibition, % (no concentration beside the values); 7.5% of 37,000 active; AID 2330, 2010; in the data active means inhibition above about 80%; inconclusive means no clear call, values can overlap the other calls
* = called active by the depositor; ! = not active in a repeat.

`C[C@@H]1CN([C@@H](C)CO)C(=O)Cc2cc(NC(=O)Nc3cccc4ccccc34)ccc2O[C@@H]1CN(C)Cc1ccc(C(F)(F)F)cc1` gave STK33 inh 4, PD-1 reverse act -6 and NOMO-1 viab 117*.
`C[C@H](CO)N1C[C@H](C)[C@@H](CN(C)Cc2ccccc2)Oc2c(NC(=O)Nc3ccc(C(F)(F)F)cc3)cccc2C1=O` gave PD-1 reverse act -7 and NOMO-1 viab 115*.
For Cc1cc(C(C)(C)C)c(O)c(C(C)(C)C)c1 the results were STK33 inh -9 and NOMO-1 viab 47.
`C[C@@H]1CN([C@H](C)CO)C(=O)c2cc(NC(=O)Nc3ccccc3)ccc2O[C@@H]1CN(C)Cc1ccc(Oc2ccccc2)cc1` gave PD-1 reverse act -1 and NOMO-1 viab 38.
`C[C@H]1CN([C@@H](C)CO)C(=O)c2cccc(NC(=O)Nc3ccc(C(F)(F)F)cc3)c2O[C@@H]1CN(C)S(=O)(=O)c1cccs1` gave PD-1 reverse act 1 and NOMO-1 viab 49.
`CCn1c(SCC(=O)N2CCN(c3ccccc3)CC2)nnc1-c1ccccc1O` gave STK33 inh 0, PD-1 reverse act 2 and NOMO-1 viab 16.
For C[C@H](CO)N1C[C@H](C)[C@H](CN(C)Cc2ccc(Oc3ccccc3)cc2)Oc2ccc(NC(=O)CCC(F)(F)F)cc2C1=O the results were PD-1 reverse act -3 and NOMO-1 viab 114*.
Screening COc1cc(C2OCC3C(c4ccc5c(c4)OCO5)OC(=O)C23)ccc1O (stereo not given) returned STK33 inh -5, PD-1 reverse act -1 and NOMO-1 viab 20.
Cc1cc(C)c(S(=O)(=O)NCC(=O)Nc2ccc(F)c(Cl)c2)c(C)c1 was read as STK33 inh -3, PD-1 reverse act -4 and NOMO-1 viab 74.
For C[C@H](CO)N1C[C@H](C)[C@H](CN(C)Cc2ccc(-c3ccccc3)cc2)Oc2c(NC(=O)c3nc4ccccc4s3)cccc2C1=O the results were PD-1 reverse act -2 and NOMO-1 viab inconclusive.
For C[C@@H]1CN([C@@H](C)CO)C(=O)Cc2cc(NC(=O)Nc3ccc(C(F)(F)F)cc3)ccc2O[C@@H]1CN(C)S(C)(=O)=O the results were STK33 inh 2, PD-1 reverse act 0 and NOMO-1 viab 114*.
`Cc1cc(C(F)(F)F)nc(SCC(=O)Nc2ccc(Cl)cc2)n1` gave STK33 inh 0, PD-1 reverse act 0 and NOMO-1 viab -1.
Cc1ccc(NC(=O)N(C2=NCC(C)(C)S2)c2ccc(F)c(Cl)c2)cc1 was read as PD-1 reverse act -1 and NOMO-1 viab -4.
C[C@H]1CN([C@@H](C)CO)C(=O)c2cc(NC(=O)Nc3ccc4c(c3)OCO4)ccc2O[C@H]1CN(C)Cc1ccncc1 was read as STK33 inh 2, PD-1 reverse act 2 and NOMO-1 viab 95*.
For C[C@H](CO)N1C[C@H](C)[C@H](CN(C)Cc2ccc(Cl)c(Cl)c2)Oc2ccc(NC(=O)C3CCCCC3)cc2CC1=O the results were STK33 inh -1, PD-1 reverse act 1 and NOMO-1 viab 37.
For NC(=NCc1ccccc1)NC(=O)c1nc(Cl)c(N)nc1N the results were STK33 inh 2, PD-1 reverse act 2 and NOMO-1 viab 91*!.
C[C@@H]1CN([C@@H](C)CO)C(=O)Cc2cc(NC(=O)CCCCCC(=O)Nc3ccccc3N)ccc2O[C@@H]1CN(C)CC1CCCCC1 was read as PD-1 reverse act 1 and NOMO-1 viab 136*.
For CCOC(=O)NC(=S)Nc1ccc(F)cc1 the results were PD-1 reverse act 0 and NOMO-1 viab -25.
Screening Cc1ccc(N(CC(=O)Nc2c(C)n(C)n(-c3ccccc3)c2=O)S(C)(=O)=O)cc1Cl returned STK33 inh -2, PD-1 reverse act 1 and NOMO-1 viab 9.
Screening C(=N\n1cnnc1)/c1ccco1 returned PD-1 reverse act -1 and NOMO-1 viab 9.
For CCOC(=O)c1c(NC(=O)c2cccc(S(=O)(=O)N3CCCCCC3)c2)sc2c1CCC2 the results were STK33 inh 6, PD-1 reverse act -3 and NOMO-1 viab 35.
Screening C[C@@H]1O[C@@H](O[C@@H]2[C@@H](O)[C@H](OC(=O)[C@]34CCC(C)(C)CC3C3=CCC5[C@@]6(C)CC[C@H](OC7OC(CO)C(OC8OCC(O)C(O)C8O)C(O)C7O)C(C)(C)C6CC[C@@]5(C)[C@]3(C)CC4O)O[C@H]2CO)[C@H](O)[C@H](O)[C@H]1O[C@H]1OC[C@](O)(CO)[C@H]1O (stereo not given in full) returned STK33 inh 1, PD-1 reverse act -13 and NOMO-1 viab 95*.
Screening CC(C)(C)c1ccc(N2C(=O)CCC2=O)cc1 returned PD-1 reverse act 0 and NOMO-1 viab 19.
`CCn1c(SCC(=O)Nc2c(C)cc(C)cc2C)nnc1-c1ccccc1C` gave STK33 inh 7, PD-1 reverse act 0 and NOMO-1 viab -8.
For CC(C)C(=O)Nc1ccccc1C(=O)OCc1cccc([N+](=O)[O-])c1 the results were STK33 inh 0 and NOMO-1 viab 11.
For COc1ccc(C)cc1NC(=O)CSc1nc2ccccc2c(=O)n1-c1ccc(Cl)cc1 the results were STK33 inh 1, PD-1 reverse act -3 and NOMO-1 viab 16.
For OC(Cc1ccccc1)(c1ccccc1)c1ccccc1N=Cc1ccc2c(c1)OCO2 (stereo not given) the results were PD-1 reverse act 0 and NOMO-1 viab 91*.
Cc1ccc(NC(=O)C2CC(Cl)=CCC2C(=O)O)c(Br)c1 (stereo not given) was read as STK33 inh -3, PD-1 reverse act 1 and NOMO-1 viab 5.
Screening COC(=O)c1cccc(NC(=O)CN(c2ccc(Cl)c(C(F)(F)F)c2)S(C)(=O)=O)c1C returned STK33 inh -5, PD-1 reverse act -1 and NOMO-1 viab 142*.
`C[C@H]1CN([C@@H](C)CO)C(=O)c2cc(NS(=O)(=O)c3ccccc3)ccc2O[C@@H]1CN(C)Cc1ccc(C(F)(F)F)cc1` gave PD-1 reverse act -3 and NOMO-1 viab 42.
Screening O=C(CN1C(=O)c2cccc3cccc1c23)Nc1ccccc1C(=O)N1CCOCC1 returned STK33 inh -3 and NOMO-1 viab -10.
Screening O=C1N(c2cccc(Cl)c2)C(=Nc2cccc(Cl)c2)SC12CC2 returned PD-1 reverse act -2 and NOMO-1 viab 114*.
For C[C@@H]1CN([C@H](C)CO)C(=O)Cc2cc(NC(=O)Nc3cccc4ccccc34)ccc2O[C@@H]1CN(C)CC1CCCCC1 the results were STK33 inh -1, PD-1 reverse act -3 and NOMO-1 viab 87*.

Assay outcomes as filed in PubChem.
